# Screening data from PubChem BioAssay.
# The list is not random: actives were taken first. Their share in the collection is about 0.65%.
# Sa ugtP lethal – compounds lethal to S. aureus RN4220 ugtP deletion mutant | OD600 growth, 16 h | growth inhibition, % (no concentration beside the values) | 330,000 tested, 0.54% active | AID 1259309; in the data active = growth inhibition above about 68%;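 note: plate controls were untreated wells for no effect and antibiotic for full effect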
# BJeLR lethal – kills HRASV12-expressing BJeLR cells; BJeLR (HRASV12) viability, CellTiter-Glo ATP luminescence, 48 h; 300,000 tested, 0.17% active; inhibition, % (test concentration not listed); in the data active = inhibition above about 50%
# RN4220 kill – kills Staphylococcus aureus RN4220. S. aureus RN4220 growth, OD600, 16 h. inhibition, % (concentration not given with the values). 330,000 tested, 0.33% active. AID 1259311; in the data active = inhibition above about 85%;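 note: plate controls were untreated cells for no effect and reference antibiotic for full effect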
# * = called active by the depositor; x = not tested or not shown; + = active, no number.
SMILES,Sa ugtP lethal,BJeLR lethal,RN4220 kill
COc1ccc(OC2CCN(S(=O)(=O)c3ccc(F)cc3)CC2)cc1,10.0,3.0,4.3
CCn1cc(C(=O)O)c(=O)c2cc(F)c(N3CCN(C(=S)NC(=O)c4ccc(F)c(F)c4)CC3)cc21,99.9*,-8.8,99.6*
CC(C)Cc1nc(N2CCCCC2)c(C#N)c2c1CCC2,86.5*,3.6,1.8
N=c1c2c(n(Cc3ccc(Br)cc3)c3c1CCC3)CCCC2,99.4*,21.9,40.7
CC(=O)c1cccc(S(=O)(=O)N(Cc2cc3cc4c(cc3[nH]c2=O)OCCO4)CC2CCCO2)c1 (stereo not given),-1.9,-4.1,7.9
CCCCOC(=O)Nc1sc2c(c1C(=O)OC)CCC2,92.3*,0.5,6.5
CON/C=C(\C=Nc1ccc(F)cc1)c1ncc(C(F)(F)F)cc1Cl,91.8*,-2.6,-3.1
CC(C)c1cc(C(=O)OCC(=O)NC(=O)NCc2ccco2)c(O)c(C(C)C)c1,93.6*,3.9,-7.4
CCN(CC)CCCNC(=S)N(Cc1cccnc1)Cc1cc2cc(C)cc(C)c2[nH]c1=O,-2.1,6.3,6.9
O=C(CSc1ccccn1)Nc1nonc1[N+](=O)[O-],86.5*,23.0,40.4
Cc1ccc(C)c(OCC(=O)Nc2cccc(S(=O)(=O)NC3=NCCCCC3)c2)c1,3.8,1.5,1.7
Cn1c(=O)c(C#N)c(-c2ccc(F)cc2)c2cc(C(=O)c3cc(Cl)cc(Cl)c3O)cnc21,84.9,-3.6,73.4
CC(=O)N1CCN(S(=O)(=O)c2ccccc2)C1c1ccccc1 (stereo not given),4.7,10.8,2.6
Cc1nc2c(C(=O)NCCC(C)C)c[nH]n2c(=O)c1Cc1ccccc1F,-12.8,3.5,-8.9
Cc1ccc(-c2nnn(CC(=O)N(c3ccccc3F)C(CC(C)C)C(=O)NCC3CCCO3)n2)cc1 (stereo not given),6.3,0.5,3.7
COC(=O)c1ccccc1NC(=O)c1cccc(NC(=O)c2ccc(Br)o2)c1C,12.1,0.1,17.7
CN(CCOc1ccc(Cl)cc1)C(=O)CN1C(=O)NC2(CCCCC2)C1=O,-7.6,0.4,-6.2
C[C@]12CC[C@H](O)CC1=CCC1C2CC[C@@]2(C)C1C[C@@H]1CC(=O)O[C@@H]12 (stereo not given in full),11.7,x,2.6
O=C(Oc1c(Cl)cc(Cl)c2cccnc12)c1ccco1,98.5*,5.3,98.7*
CCc1nnc(NC(=O)c2ccc(S(=O)(=O)N(C)Cc3ccccc3)cc2)o1,3.3,5.2,23.3
COc1cc(C=NNc2nc3ccccc3s2)ccc1O,6.5,x,7.5
Cc1ncc(CN2CCC(C(=O)Nc3ccc(-n4cccn4)cc3)CC2)s1,3.5,-4.0,3.0
NC(N)=NS(=O)(=O)c1ccc(NC(=S)NC(=O)c2ccccc2)cc1,+,8.5,92.7
Cc1ccc(C=NNC(=O)c2csnn2)cc1,0.5,x,-1.2
C=CCOc1c(CNn2nnnc2N)cccc1OC,11.0,-10.8,6.9
SMILES,Sa ugtP lethal,BJeLR lethal,RN4220 kill
CON=C(C(=O)NC1C(=O)N2C(C(=O)O)=C(COC(C)=O)CSC12)c1csc(N)n1 (stereo not given),100.0*,x,100.4*
CNc1ccc2oc(C[C@H]3O[C@@]4(CC[C@H]3C)O[C@H]([C@H](C)C(=O)c3ccc[nH]3)[C@H](C)C[C@H]4C)nc2c1C(=O)O,x,30.8,x
Cc1ccc(-c2nc3cccnc3s2)cc1NS(=O)(=O)c1ccc2c(c1)CCCC2,74.9,-11.1,4.7
COc1cc2c(c(OC)c1OC)-c1ccc(OC)c(=O)cc1C(NC(C)=O)CC2 (stereo not given),3.7,48.4,1.5
COc1ccc(N=Nc2n(C)c3ccccc3[n+]2C)cc1,x,52.5*,x
CCN1C/C(=C/c2ccc(OC)c(O)c2)C(=O)/C(=C/c2ccc(OC)c(O)c2)C1,9.3,55.4*,6.5
O=C(COC(=O)c1ccc(Cl)c(S(=O)(=O)N2CCCCC2)c1)NCc1ccco1,13.7,3.0,7.9
COc1ccc(Cc2nc(-c3ccc(NC(=O)c4cccnc4)cc3)no2)cc1,-4.1,90.4*,-1.7
c1ccc(CCc2nn3c(C4COc5ccccc5O4)nnc3s2)cc1 (stereo not given),16.2,8.8,4.4
CC(=O)/C(N=Nc1cc2c(cc1[N+](=O)[O-])OCCO2)=C(\C)O,-3.8,8.2,1.0
Cc1ccc(Oc2nc3ccccc3n3cccc23)cc1,95.8*,0.4,-10.2
O=C(CSc1nnc(Cc2cc(=O)[nH]c(=O)[nH]2)n1-c1ccc(Cl)cc1)N1CCc2ccccc21,2.5,9.0,0.1
CC(C)COc1ccc(/C(=N/O)c2ccccc2)cc1,x,-2.0,x
O=C(CN1c2ccccc2Sc2ccccc21)NNC(=O)Nc1ccc(Cl)c(Cl)c1,100.8*,-7.4,100.3*
N=c1c2c(-c3ccccc3)c(-c3ccccc3)n(Cc3ccco3)c2ncn1CCCO,12.8,18.5,-4.5
O=C(Nc1ccc(Cl)cc1)/C(=C/c1cccc(O)c1)c1nc2ccccc2s1,89.2*,38.5,68.7
Cc1cccc(Cn2nnc3c2C(=O)c2ccccc2C3=O)c1,85.6*,-2.6,69.3
O=C(NC(=S)Nc1ccc(N2CCOCC2)cc1)c1cccc(Cl)c1Cl,0.4,-2.6,6.7
COc1ccc(C(C(=O)NC2CCCCC2)N(C(=O)CCl)c2ccc(C)cc2)cc1 (stereo not given),1.0,135.2*,7.4
O=C(NC1CCCCC1)C(c1cccnc1)N(C(=O)CCl)c1ccc(F)cc1 (stereo not given),2.1,50.0,5.2
COc1ccc(C=C2C(=O)c3ccccc3C2=O)cc1O,6.7,-6.1,4.2
CN(Cc1ccc(C(F)(F)F)cc1)C(=O)c1ccc(Oc2ccccc2)cc1,14.1,-3.5,-3.3
CC1=Nc2ccccc2/C1=C/c1sc(=N)n(-c2nccs2)c1O,98.2*,-3.6,97.0*
O=C(CSc1nc(-c2ccco2)cc(C(F)(F)F)n1)NCC1CCCO1 (stereo not given),10.5,-11.9,5.8
O=C(NCCSc1ccccc1)c1ccc(Br)cc1,4.8,0.1,-5.1
SMILES,Sa ugtP lethal,BJeLR lethal,RN4220 kill
CCOC(=O)CCCNC(=O)CCNC(=O)c1ccc(OCC)cc1,-0.3,-8.1,4.5
CN1CCN(c2ccc(NC(=S)NC(=O)c3cccc4c(Cl)cccc34)cc2)CC1,97.8*,10.0,-3.7
O=[N+]([O-])c1ccc(O)c(C=NNc2ccc(S(=O)(=O)O)cc2)c1,71.6,x,88.7*
Cn1c(COc2ccccc2O)[n+](C)c2ccccc21,-0.2,7.6,-1.7
CC1CCN(C(=O)CSc2n[nH]c(-c3cccs3)n2)CC1,6.2,-0.1,2.2
COc1cccc(N(C(=O)CCl)C(C(=O)NCCc2ccccc2)c2cccs2)c1 (stereo not given),-1.2,72.0*,3.4
O=C(NCCCn1ccnc1)c1cc2ccccc2o1,-4.2,-3.2,1.1
CC1CCC(C(C)C)C(OC(=O)CSc2nnc(N)s2)C1 (stereo not given),-6.1,-7.9,7.9
COc1ccc(NC(=O)CN(C)C(C)C(=O)NC(=O)NC2CCCCC2)cc1 (stereo not given),9.1,5.5,2.7
CS(=O)(=O)c1ccc(-c2cccc(NC(=O)c3ccc(Br)o3)c2)nn1,-1.7,2.7,0.7
c1ccc(-c2nc3ccccc3o2)nc1,14.5,3.4,19.2
O=C(NNC1CC(=O)N(c2ccc(Br)cc2)C1=O)c1ccco1 (stereo not given),6.7,1.0,1.4
COc1ccc(/C=C/C(=O)c2c(O)cc(C)oc2=O)c(OC)c1,99.7*,7.7,-16.0
